The values that follow come from PubChem BioAssay (Tox21).

“And” between values parts separate entries of the source, which are not always exact repeats. Identical values can stand only once. A number with no mark means an inactive call. Records with an inconclusive call do not appear. The source made the active and inactive calls. Unless noted, the call rests on the fitted dose curve; in most records, active means well fitted curve in the direction sought with a large enough effect in the repeat runs; inconclusive means weak or mixed curves; inactive means no such curve, though single readings can be large; an effect the other way counts as inactive or inconclusive.

Assay [1] in a line: qHTS assay to identify small molecule antagonists of the estrogen receptor alpha (ER-alpha) signaling pathway using the BG1 cell line in the presence of 0.1 nM 17-beta-estradiol - cell viability counter screen (AID 1259241). Further: nearly all actives have a fitted effect of over 40% in size. Further: potency means the concentration at half of the fitted maximal effect. In short, it runs like this: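 In this screen, hormone-deprived VM7Luc4E2 cells were seeded at 4,000 per well, dosed with compound and 0.1 nM estradiol final, and incubated 22 hr at 37C and 5% CO2; fluorogenic live-cell protease signal reported viability.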

Assay [2] is described as follows: qHTS assay to identify small molecule antagonists of the androgen receptor (AR) signaling pathway using the MDA cell line in the presence of 0.5 nM R1881 - cell viability counter screen (AID 1259242). Further: nearly all actives have a fitted effect of over 45% in size. In short, it runs like this: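 Steps: plate MDA-kb2 cells, rest 5 hr at 37C without CO2; pin in compounds in DMSO; add R1881 to 0.5 nM final; incubate 16 hr; add CellTiter-Fluor, 30 min; read fluorescence.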
On the technique in general: qHTS replaces the single test concentration by a dilution series.

Assay [3] deals with Estrogen receptor (Homo sapiens) (UniProt P03372). Briefly: qHTS assay to identify small molecule antagonists of the estrogen receptor alpha (ER-alpha) signaling pathway using the BG1 cell line in the presence of 0.1 nM 17-beta-estradiol (AID 1259244). Further: nearly all actives have a fitted effect of over 50% in size. In short, it runs like this: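 Antagonist mode: compounds in DMSO are pinned onto VM7Luc4E2 reporter cells, 0.1 nM final 17beta-estradiol is added, and after 22 h at 37C luciferase luminescence is measured with ONE-Glo.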
Chain of Estrogen receptor (Homo sapiens) (P03372 whole entry, looked up): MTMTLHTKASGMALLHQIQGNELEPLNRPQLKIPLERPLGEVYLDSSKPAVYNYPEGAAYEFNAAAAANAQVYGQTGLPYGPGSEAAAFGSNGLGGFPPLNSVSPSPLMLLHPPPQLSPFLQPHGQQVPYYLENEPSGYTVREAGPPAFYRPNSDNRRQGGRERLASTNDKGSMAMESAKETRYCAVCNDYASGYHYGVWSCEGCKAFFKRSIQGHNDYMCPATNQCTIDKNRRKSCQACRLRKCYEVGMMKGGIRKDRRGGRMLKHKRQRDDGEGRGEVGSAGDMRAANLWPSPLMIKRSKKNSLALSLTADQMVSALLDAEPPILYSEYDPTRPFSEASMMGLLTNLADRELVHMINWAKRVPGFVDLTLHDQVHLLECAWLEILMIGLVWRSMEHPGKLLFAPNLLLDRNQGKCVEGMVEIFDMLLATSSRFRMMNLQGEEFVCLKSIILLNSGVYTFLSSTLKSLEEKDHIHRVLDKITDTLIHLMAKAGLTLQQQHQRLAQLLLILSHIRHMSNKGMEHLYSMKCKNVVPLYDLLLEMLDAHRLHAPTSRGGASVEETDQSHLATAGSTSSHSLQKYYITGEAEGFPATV

Assay [4] can be described thus: qHTS assay to identify small molecule HDAC inhibitors (AID 1259364).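 Further: wild-type HCT-116 cells with endogenous class I/II HDAC activity; top concentration of the series differs between compounds; nearly all actives have a fitted effect of over 45% in size.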 Put shortly: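 Cells (HCT-116, wild type) are seeded at 1,500 per well, incubated overnight, treated with compound in DMSO for 2 hr, then developed with HDAC-Glo I/II reagent for 30 min at room temperature.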
Assay [5] can be described thus: qHTS assay to identify small molecule agonists of the sonic hedgehog signaling (Shh) pathway - cell viability counter screen (AID 1259366). Further: nearly all actives have a fitted effect of over 50% in size. Put shortly: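 In quantitative high-throughput format, 3T3 Gli1-Luc cells were exposed to compounds for 24hr and multiplexed for viability using CellTiter-Fluor, incubated 1hr at 37C before the fluorescence read.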
Assay [6] in a line: qHTS assay to identify small molecule antagonists of the sonic hedgehog signaling (Shh) pathway - cell viability counter screen (AID 1259367). Further: nearly all actives have a fitted effect of over 55% in size. Further: potency means the concentration at half of the fitted maximal effect. Put shortly:
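Tox21 library chemicals were tested on a Gli1-Luc NIH/3T3 clone (2,000 cells/well) stimulated by conditioned medium; viability was quantified as fluorescence from CellTiter-Fluor reagent added at 23 hr.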

Assay [7] in a line: qHTS assay to identify small molecule agonists of the sonic hedgehog signaling (Shh) pathway (AID 1259368; calls by dose curve;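 further: NIH/3T3-derived 3T3Gli1-Luc cells carrying a stable Gli1-driven firefly luciferase reporter; series mostly up to about 92 µM; nearly all actives have a fitted effect of over 15% in size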). Put shortly:
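Cells of a mouse NIH/3T3 clone stably expressing luciferase under the Gli1 transcriptional response element are exposed to test chemicals for 24 hr at 37 C. Pathway activation is detected as a rise in luminescence.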

A short description of assay [8]: qHTS assay to identify small molecule antagonists of the sonic hedgehog signaling (Shh) pathway (AID 1259369; calls by dose curve; further: nearly all actives have a fitted effect of over 45% in size; further: potency means the concentration at half of the fitted maximal effect). In short, it runs like this:
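Cells are plated and held 4hr at 37 C, compounds (DMSO) are pinned in, conditioned medium is added to stimulate the pathway, and after 24hr luciferase reagent is added for 30min before luminescence is read.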

The nature of assay [9]: qHTS assay to identify small molecule agonists of the androgen receptor (AR) signaling pathway in the presence of an antagonist - cell viability counter screen (AID 1259379). Further: nearly all actives have a fitted effect of over 25% in size. Further: potency means the concentration at half of the fitted maximal effect. Put shortly:
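Cytotoxicity is assessed by CellTiter-Fluor in MDA-kb2 cells carrying an MMTV-driven luciferase reporter. Cells receive 3.0uM nilutamide plus compounds at 15 concentrations and incubate 16 hr at 37C without CO2 before fluorescence reading.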

Assay [10] in a line: qHTS assay to identify small molecule antagonists of the estrogen receptor beta (ER-beta) signaling pathway - cell viability counter screen (AID 1259382). Further: nearly all actives have a fitted effect of over 55% in size. Further: potency means the concentration at half of the fitted maximal effect. Put shortly:
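Cytotoxicity counter screen multiplexed with the beta-lactamase antagonist assay: GripTite HEK293T ER-beta-bla cells were treated 16 hr with test chemicals in the presence of 1nM 17-beta-estradiol, and viability was measured by CellTiter-Glo.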

Assay [11] concerns the target Estrogen receptor (Homo sapiens) (UniProt P03372). Briefly: qHTS assay to identify small molecule agonists of the estrogen receptor alpha (ER-alpha) signaling pathway in the presence of an antagonist (AID 1259383; calls by dose curve; further: top concentration of the series differs between compounds; nearly all actives have a fitted effect of over 15% in size). Put shortly:
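Agonist-mode confirmation in the presence of the ER antagonist ICI-182,780 at 10.0nM final. Breast-derived VM7Luc4E2 reporter cells were exposed to compounds for 22hr, and ERE-driven luciferase was quantified by luminescence.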

Assay [12] in a line: qHTS assay to identify small molecule agonists or antagonists of the thyroid stimulating hormone receptor (TSHR) signaling pathway - wild type cell line counter screen (AID 1259384; calls by dose curve). In short, it runs like this:
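Wild-type Hek293 cells, 800/well, 18 h at 37C, then compound with Ro20-1724 for 30 min RT. cAMP by HTRF (cAMP-d2/anti-cAMP cryptate), 1 h RT, fluorescence read. 15 concentrations, triplicates.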

Assay [13] has as its target Thyrotropin receptor (Homo sapiens) (UniProt P16473). Briefly: qHTS assay to identify small molecule antagonists of the thyroid stimulating hormone receptor (TSHR) signaling pathway (AID 1259385; calls by dose curve; further: nearly all actives have a fitted effect of over 20% in size). In short, it runs like this:
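TSHR-HEK293 cells (800/well) plated 18 h, then compounds with Ro20-1724 and TSH at 1.5 ng/mL final, 30 min at room temperature. cAMP quantified by HTRF (cAMP-d2/anti-cAMP-cryptate, 1 h); 15 concentrations in triplicate.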

The nature of assay [14]: qHTS assay to identify small molecule phospholipidosis (PLD) inducers (AID 1259344; active means well fitted curve in the direction sought with a large enough effect; an effect the other way counts as inactive or inconclusive). In short, it runs like this:
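Image-based: LipidTOX Red pit count/intensity per well and per cell; HepG2, 24 h compound at 37 C, PFA fixation, Hoechst counterstain.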

Assay [15] is described as follows: qHTS assay to identify small molecule HDAC inhibitors - cell viability counter screen (AID 1259365). Further: series mostly up to about 92 µM; nearly all actives have a fitted effect of over 50% in size. Put shortly: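 Measured quantity is CellTiter-Glo luminescence from wild-type HCT-116 cells after compound incubation of 2hr at 37C, 5% CO2; reagent developed 30min at room temperature.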
In assay [16] the target is Estrogen receptor beta (Homo sapiens) (UniProt Q92731). Briefly: qHTS assay to identify small molecule agonists of the estrogen receptor beta (ER-beta) signaling pathway (AID 1259377; active means well fitted activation curve with a large enough effect in the signal ratio in the repeat runs, not every such curve was filed as active; the % refers to the signal ratio). Put shortly: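 Reporter cells (HEK293T, ER-beta-UAS-bla) receive compounds or DMSO after a 6 hr pre-incubation. They then incubate 16 hr at 37C/5% CO2, and fluorescence from LiveBLAzer B/G substrate is measured after 2 hours at room temperature.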
Chain of Estrogen receptor beta (Homo sapiens) (Q92731 whole entry, looked up): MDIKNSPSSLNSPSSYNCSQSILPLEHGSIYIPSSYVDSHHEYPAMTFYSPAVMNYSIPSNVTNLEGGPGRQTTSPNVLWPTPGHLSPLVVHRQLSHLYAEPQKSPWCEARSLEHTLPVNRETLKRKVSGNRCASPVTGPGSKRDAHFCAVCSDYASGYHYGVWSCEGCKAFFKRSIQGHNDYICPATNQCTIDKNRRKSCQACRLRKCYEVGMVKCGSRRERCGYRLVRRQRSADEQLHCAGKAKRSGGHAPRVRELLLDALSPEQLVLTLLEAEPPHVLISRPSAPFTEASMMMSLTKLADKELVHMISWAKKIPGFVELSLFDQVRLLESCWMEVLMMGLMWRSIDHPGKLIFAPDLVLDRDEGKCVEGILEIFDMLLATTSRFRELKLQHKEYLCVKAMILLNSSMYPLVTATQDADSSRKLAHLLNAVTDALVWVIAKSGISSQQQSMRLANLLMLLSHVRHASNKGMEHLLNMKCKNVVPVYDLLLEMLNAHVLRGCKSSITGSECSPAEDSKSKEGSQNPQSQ

The target is the same in assay [17]. Briefly: qHTS assay to identify small molecule antagonists of the estrogen receptor beta (ER-beta) signaling pathway (AID 1259378; active means well fitted inhibition curve with a large enough effect in the signal ratio in the repeat runs, not every such curve was filed as active; the % refers to the signal ratio; further: potency means the concentration at half of the fitted maximal effect). In short, it runs like this:
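ER-beta-UAS-bla HEK293T cells in 2% charcoal-stripped FBS medium treated with compound plus 1nM final 17-beta-estradiol for 16 hr at 37C. Beta-lactamase reporter read by FRET substrate fluorescence after 2 hours at room temperature.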

Assay [18] in a line: qHTS assay to identify small molecule agonists of the estrogen receptor beta (ER-beta) signaling pathway - cell viability counter screen (AID 1259380). Further: nearly all actives have a fitted effect of over 30% in size. Further: potency means the concentration at half of the fitted maximal effect. Put shortly: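 Cytotoxicity is measured in parallel with the reporter screen: after 16 hr compound exposure at 37C and a 2 hr LiveBLAzer step, CellTiter-Glo is added to the same ER-beta-UAS-bla HEK293T wells and luminescence read after 30 min.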

Assay [19] has as its target Androgen receptor (Homo sapiens) (UniProt P10275). Briefly: qHTS assay to identify small molecule agonists of the androgen receptor (AR) signaling pathway in the presence of an antagonist (AID 1259381; calls by dose curve; further: nearly all actives have a fitted effect of over 15% in size). In short, it runs like this:
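Agonist-mode confirmation screen: human MDA-kb2 cells stably expressing luciferase under an MMTV promoter bearing AR and GR response elements, co-treated with 3.0uM nilutamide (final). Luminescence measured after 16hr compound incubation.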

Chain of Thyrotropin receptor (Homo sapiens) (P16473 whole entry, looked up): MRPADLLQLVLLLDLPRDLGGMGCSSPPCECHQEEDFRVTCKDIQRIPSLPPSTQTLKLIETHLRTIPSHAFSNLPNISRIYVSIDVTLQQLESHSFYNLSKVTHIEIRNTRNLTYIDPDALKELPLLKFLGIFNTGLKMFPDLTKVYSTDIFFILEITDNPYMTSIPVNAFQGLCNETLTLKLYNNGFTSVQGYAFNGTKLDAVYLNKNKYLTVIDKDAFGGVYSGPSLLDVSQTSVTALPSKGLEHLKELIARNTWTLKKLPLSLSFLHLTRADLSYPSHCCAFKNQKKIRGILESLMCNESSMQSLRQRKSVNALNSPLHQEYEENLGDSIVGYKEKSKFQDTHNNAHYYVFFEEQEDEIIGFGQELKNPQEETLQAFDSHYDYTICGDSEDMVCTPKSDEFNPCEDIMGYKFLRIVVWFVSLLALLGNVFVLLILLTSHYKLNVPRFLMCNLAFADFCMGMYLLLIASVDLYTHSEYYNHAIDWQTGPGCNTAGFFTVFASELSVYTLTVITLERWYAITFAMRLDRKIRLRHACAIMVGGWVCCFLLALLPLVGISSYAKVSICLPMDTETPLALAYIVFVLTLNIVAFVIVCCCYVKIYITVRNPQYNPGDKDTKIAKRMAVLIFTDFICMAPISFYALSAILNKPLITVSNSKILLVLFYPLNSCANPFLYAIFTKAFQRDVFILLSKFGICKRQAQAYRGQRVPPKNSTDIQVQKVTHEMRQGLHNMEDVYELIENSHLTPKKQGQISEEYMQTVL
Chain of Androgen receptor (Homo sapiens) (P10275 whole entry, looked up): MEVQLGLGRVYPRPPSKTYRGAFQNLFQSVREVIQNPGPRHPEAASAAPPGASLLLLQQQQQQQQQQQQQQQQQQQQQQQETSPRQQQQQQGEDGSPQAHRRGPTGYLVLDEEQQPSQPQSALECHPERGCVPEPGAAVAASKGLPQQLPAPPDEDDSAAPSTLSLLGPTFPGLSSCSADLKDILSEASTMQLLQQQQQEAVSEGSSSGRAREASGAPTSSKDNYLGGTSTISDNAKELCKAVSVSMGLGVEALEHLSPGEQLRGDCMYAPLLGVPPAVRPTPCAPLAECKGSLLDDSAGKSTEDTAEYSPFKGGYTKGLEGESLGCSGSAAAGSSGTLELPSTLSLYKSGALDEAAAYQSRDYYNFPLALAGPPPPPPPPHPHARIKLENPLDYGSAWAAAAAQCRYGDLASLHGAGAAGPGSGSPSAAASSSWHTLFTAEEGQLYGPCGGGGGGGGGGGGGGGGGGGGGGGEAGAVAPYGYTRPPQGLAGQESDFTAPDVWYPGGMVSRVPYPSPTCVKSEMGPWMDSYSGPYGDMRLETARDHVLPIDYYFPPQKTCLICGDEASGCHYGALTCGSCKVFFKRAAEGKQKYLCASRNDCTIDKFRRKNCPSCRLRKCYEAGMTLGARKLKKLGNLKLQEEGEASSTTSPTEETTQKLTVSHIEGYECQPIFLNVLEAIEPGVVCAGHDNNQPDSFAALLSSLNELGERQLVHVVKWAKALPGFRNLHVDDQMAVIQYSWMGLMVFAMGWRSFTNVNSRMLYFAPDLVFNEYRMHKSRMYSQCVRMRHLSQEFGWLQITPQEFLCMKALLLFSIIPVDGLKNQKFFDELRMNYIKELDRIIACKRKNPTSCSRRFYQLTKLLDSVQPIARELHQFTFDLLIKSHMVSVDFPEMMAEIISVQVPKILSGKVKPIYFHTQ

As to `CCCC/C=C/CCCCO`, the Potency entry in assay [1], in assay [2], in assay [3], in assay [4], in assay [5] and in [6] was “inactive” throughout. For the same compound, the Potency entry in assay [7], in [8], in assay [9], in assay [10], in assay [11] and in [13] was “inactive” throughout. In assay [12], the compound was classed as inactive.

Take `Cn1cc(C(=O)[C@@H]2CCc3nc[nH]c3C2)c2ccccc21`: the Potency result in [1], in [2], in assay [14], in [4], in assay [15] and in [5] was “inactive” each time. Moreover, the Potency result in [7], in assay [16], in assay [17], in assay [9], in [10] and in assay [11] was “inactive” each time. In assay [13], the Potency result is “inactive”. In addition, the call in [12] was inactive.

`CCCC(C)c1ccccc1O` (centres undefined): the Potency result in assay [1], in assay [2], in [3], in assay [4], in assay [15] and in assay [7] was “inactive” each time. In addition, the Potency entry in assay [16], in assay [17], in assay [9], in assay [18], in [10] and in assay [11] was “inactive” in each case. For the same compound, the Potency result in assay [13] was “inactive”. For the same compound, in assay [12], the compound was called inactive.

On to `Cc1c(C)c2c(c(C)c1OC(=O)CCC(=O)O)CC[C@@](C)(CCC[C@H](C)CCC[C@H](C)CCCC(C)C)O2`, for which the Potency entry in assay [1], in assay [2], in [14], in [4], in assay [15] and in assay [5] was “inactive” in each case. For the same compound, the Potency result in assay [6], in [7] and in assay [13] was “inactive” each time. The results for the Potency in assay [9] and in assay [18] were 27.6 µM (active) and 1.95 µM (active), respectively. Also, in [12], the outcome was inactive.

For the compound `Cc1cc(C2CCCCC2)n(O)c(=O)c1`, the values for the Potency in [1], in assay [6] and in assay [8] were 11.9 µM (active), 15 µM (active) and 1.19 µM (active), respectively. Also, the Potency result in assay [2], in assay [14], in [4], in assay [15], in assay [7] and in assay [18] was “inactive” throughout. The Potency entry in [10], in [11] and in [13] was “inactive” each time. In [12], the call was inactive.

`CCC(CN)=C(c1ccccc1)c1ccccc1`: the Potency entry in [1], in assay [2], in [3], in assay [4], in [15] and in assay [5] was “inactive” throughout. For the same compound, the Potency entry in [6], in assay [7], in assay [16], in [19] and in assay [11] was “inactive” each time. In addition, the values for the Potency in [17] and in assay [18] were 23.7 µM (active) and 21.1 µM (active), respectively. Moreover, the compound was called inactive in assay [12].

As for `CN(C/C=C/C#CC(C)(C)C)Cc1cccc2ccccc12`, the Potency result in [1], in assay [2], in assay [14], in [4], in assay [5] and in assay [6] was “inactive” each time. The Potency result in [7], in assay [8] and in [9] was “inactive” in each case. Besides, the Potency in assay [18] was 26.6 µM (active); in assay [10] it was 29.8 µM (active). The outcome in [12] was inactive.

With `CCCCC(CC)COP(=O)(O)OCC(CC)CCCC` (centres undefined), the Potency result in assay [1], in assay [2], in assay [3], in assay [4], in assay [5] and in [6] was “inactive” throughout. Also, the Potency entry in assay [7], in assay [8], in [9] and in [11] was “inactive” each time. Moreover, the Potency was 68.7 µM (active) and 7.7 µM (active) in assay [18]; 68.7 µM (active) and 68.6 µM (active) in assay [10].
